The list shows a part of the results. The hit rate among all sequences tested is not known here.
B1: HC427 (peptide)
chain: CADTDVFVLNAGNASASA
B2: HC1560 (peptide)
chain: CAKRVYYLTRAGNASASA
B3: FS-2599 (peptide)
chain: CARRRRSSVFAGNASASA
B4: FS-2518 (peptide)
chain: CARRRRSSKRAGNASASA
B5: FS-2795 (peptide)
chain: CARRRRSISRAGNASASA
B6: FS-2234 (peptide)
chain: CARRRRSILFAGNASASA
B7: HC691 (peptide)
chain: CAIVSTAAQTAGNASASA
B8: HC96 (peptide)
chain: CAVVCTSMSYAGNASASA
B9: HC53 (peptide)
chain: CATTPESGSWAGNASASA
B10: HC2477 (peptide)
chain: CASTPCSAHLAGNASASA
B11: HC139 (peptide)
chain: CAEVVQSTWVAGNASASA
B12: HC509 (peptide)
chain: CAVDVQYLYGAGNASASA
B13: HC601 (peptide)
chain: CAHPTLVFDIAGNASASA
B14: FS-3066 (peptide)
chain: CARRRRSIQNAGNASASA
B15: HC1290 (peptide)
chain: CALVAEEDERAGNASASA
B16: HC915 (peptide)
chain: CASGMFDSSVAGNASASA
B17: FS-780 (peptide)
chain: CAGEMRKKRYAGNASASA
B18: FS-25 (peptide)
chain: CAESGRGKRYAGNASASA
B19: HC1796 (peptide)
chain: CAGEMEECSQAGNASASA
B20: FS-765 (peptide)
chain: CAESIRMKRYAGNASASA
B21: HC2398 (peptide)
chain: CAEVPCHRTSAGNASASA
B22: FS-898 (peptide)
chain: CAWRRRQKRRAGNASASA
B23: FS-558 (peptide)
chain: CAQRDRQKRRAGNASASA
B24: FS-866 (peptide)
chain: CARYDRQKRRAGNASASA
B25: HC1084 (peptide)
chain: CAVLIDILAGAGNASASA
B26: HC1599 (peptide)
chain: CALDLPPIIQAGNASASA
B27: HC1870 (peptide)
chain: CATTVCSGSWAGNASASA
B28: HC1864 (peptide)
chain: CATTICSGSWAGNASASA
B29: HC79 (peptide)
chain: CATTPCQGSWAGNASASA
B30: HC1720 (peptide)
chain: CAMECCSQHLAGNASASA
B31: FS-1920 (peptide)
chain: CARRPRGTMQAGNASASA
B32: FS-1933 (peptide)
chain: CARSRRLAEQAGNASASA
B33: FS-3059 (peptide)
chain: CARRPRLSDRAGNASASA
B34: FS-3057 (peptide)
chain: CARRPRDDDSAGNASASA
B35: FS-2781 (peptide)
chain: CARRPRHAEQAGNASASA
B36: HC1792 (peptide)
chain: CAEEMEECSQAGNASASA
B37: HC779 (peptide)
chain: CASTKVPAAYAGNASASA
B38: HC1105 (peptide)
chain: CAPGALVVGVAGNASASA
B39: FS-2428 (peptide)
chain: CARKYRSHHDAGNASASA
B40: FS-2041 (peptide)
chain: CARKYREVFCAGNASASA
B41: FS-2958 (peptide)
chain: CARKARFGSEAGNASASA
B42: FS-2703 (peptide)
chain: CARKYRSNKGAGNASASA
B43: FS-1900 (peptide)
chain: CARKAREVCDAGNASASA
B44: HC1483 (peptide)
chain: CADSTVTESDAGNASASA
B45: FS-1734 (peptide)
chain: CARKYRFHGGAGNASASA
B46: FS-2421 (peptide)
chain: CARKARFIHDAGNASASA

Biological target: furin, P09958
Sequence (P09958 whole entry): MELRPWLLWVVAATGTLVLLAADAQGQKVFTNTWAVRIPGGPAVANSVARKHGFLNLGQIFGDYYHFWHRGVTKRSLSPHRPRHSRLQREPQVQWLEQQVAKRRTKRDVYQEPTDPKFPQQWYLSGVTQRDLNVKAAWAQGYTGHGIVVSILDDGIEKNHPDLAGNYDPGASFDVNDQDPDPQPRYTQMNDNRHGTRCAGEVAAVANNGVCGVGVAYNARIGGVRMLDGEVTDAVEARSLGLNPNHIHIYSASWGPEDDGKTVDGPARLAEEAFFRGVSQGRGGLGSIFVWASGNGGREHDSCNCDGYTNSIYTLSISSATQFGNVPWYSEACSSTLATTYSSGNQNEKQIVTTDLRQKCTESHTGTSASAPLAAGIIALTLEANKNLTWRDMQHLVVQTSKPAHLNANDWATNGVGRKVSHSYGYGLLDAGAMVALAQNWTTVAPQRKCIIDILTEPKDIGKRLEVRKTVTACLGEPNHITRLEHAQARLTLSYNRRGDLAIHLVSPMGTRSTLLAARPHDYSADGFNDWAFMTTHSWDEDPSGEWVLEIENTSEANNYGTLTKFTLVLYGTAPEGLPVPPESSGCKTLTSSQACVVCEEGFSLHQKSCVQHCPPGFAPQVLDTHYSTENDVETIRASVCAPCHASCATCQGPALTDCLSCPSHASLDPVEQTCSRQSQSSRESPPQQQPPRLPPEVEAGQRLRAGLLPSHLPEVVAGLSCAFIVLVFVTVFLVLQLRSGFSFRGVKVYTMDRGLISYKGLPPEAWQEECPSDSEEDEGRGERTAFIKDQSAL
Assay: furin cleavage Z-score vs untreated control; higher = more cleavage, active = 3.5 or more, inactive = 1 or less, 8 variable residues between constant flanks
In short: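 Purified furin digested bead-held 8-mer peptide–cDNA fusions at 1:10 enzyme:substrate in 0.01 ml of 50 mM HEPES pH 7.5 with CaCl2 and NaCl for 7.5, 15 or 30 min. The cleavage Z-score compares sequencing counts of released DNA with furin-free reactions on a log scale, with lowess adjustment and median absolute deviation scaling.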

| Sequence | furin cleavage Z-score (7.5 min) | furin cleavage Z-score (15 min) | furin cleavage Z-score (30 min) |
| --- | --- | --- | --- |
| B1 | -0.554 (inactive) | -0.537 (inactive) | -1.25 (inactive) |
| B2 | 2.27 | 0.852 (inactive) | -0.874 (inactive) |
| B3 | 6.51 (active) | 7.07 (active) | 8.27 (active) |
| B4 | 4.4 (active) | 5.93 (active) | 5.04 (active) |
| B5 | 6.77 (active) | 7.84 (active) | 8.25 (active) |
| B6 | 5.15 (active) | 6.77 (active) | 8.96 (active) |
| B7 | -1.17 (inactive) | -1.15 (inactive) | -1.22 (inactive) |
| B8 | 1.17 | -0.0848 (inactive) | 0.455 (inactive) |
| B9 | -0.759 (inactive) | -0.574 (inactive) | -0.54 (inactive) |
| B10 | 0.591 (inactive) | 0.749 (inactive) | -1.42 (inactive) |
| B11 | -1.19 (inactive) | -0.568 (inactive) | -0.254 (inactive) |
| B12 | -0.528 (inactive) | 0.269 (inactive) | 0.219 (inactive) |
| B13 | -0.391 (inactive) | -1.13 (inactive) | -0.764 (inactive) |
| B14 | 7.74 (active) | 10.2 (active) | 7.21 (active) |
| B15 | -0.68 (inactive) | -1.05 (inactive) | -0.546 (inactive) |
| B16 | -1.55 (inactive) | -0.578 (inactive) | -0.341 (inactive) |
| B17 | 8.98 (active) | 11.5 (active) | 11.2 (active) |
| B18 | 2.19 | 4.19 (active) | 6.23 (active) |
| B19 | -0.269 (inactive) | 1.03 | 0.391 (inactive) |
| B20 | 10.4 (active) | 10.9 (active) | 9.17 (active) |
| B21 | 0.843 (inactive) | -0.111 (inactive) | 1.35 |
| B22 | 11.1 (active) | 12.6 (active) | 10.1 (active) |
| B23 | 8.63 (active) | 9.96 (active) | 8.51 (active) |

| Sequence | furin cleavage Z-score (7.5 min) | furin cleavage Z-score (15 min) | furin cleavage Z-score (30 min) |
| --- | --- | --- | --- |
| B24 | 5.33 (active) | 8.92 (active) | 8.14 (active) |
| B25 | -1.68 (inactive) | -0.0246 (inactive) | -1.35 (inactive) |
| B26 | 0.239 (inactive) | -0.216 (inactive) | -0.33 (inactive) |
| B27 | -0.934 (inactive) | -0.656 (inactive) | -0.569 (inactive) |
| B28 | -0.759 (inactive) | -0.615 (inactive) | -0.31 (inactive) |
| B29 | -0.663 (inactive) | 0.917 (inactive) | -0.281 (inactive) |
| B30 | 0.573 (inactive) | 0.0768 (inactive) | 0.728 (inactive) |
| B31 | 4.44 (active) | 4.25 (active) | 6.42 (active) |
| B32 | 0.188 (inactive) | 2.91 | 3.14 |
| B33 | -0.769 (inactive) | -0.45 (inactive) | -0.545 (inactive) |
| B34 | -0.221 (inactive) | -0.299 (inactive) | -1.38 (inactive) |
| B35 | 4.69 (active) | 5.7 (active) | 4 (active) |
| B36 | 0.0451 (inactive) | -0.543 (inactive) | -0.411 (inactive) |
| B37 | -0.328 (inactive) | -0.544 (inactive) | 0.327 (inactive) |
| B38 | -0.0947 (inactive) | 0.679 (inactive) | -0.0726 (inactive) |
| B39 | 1.45 | 4.06 (active) | 3.48 |
| B40 | 0.9 (inactive) | 2.75 | 2.7 |
| B41 | 0.624 (inactive) | 0.0236 (inactive) | 1.04 |
| B42 | 0.0213 (inactive) | 0.138 (inactive) | 1.58 |
| B43 | 5.27 (active) | 5.4 (active) | 4.27 (active) |
| B44 | -0.354 (inactive) | 0.495 (inactive) | 0.157 (inactive) |
| B45 | 0.847 (inactive) | -1.27 (inactive) | -0.103 (inactive) |
| B46 | 2.71 | 4.77 (active) | 7.1 (active) |
